Laboratory results as given in the supplement of paper PMC10646978.
± gives the standard deviation.

Experiments:
Settings in all cases: modulator concentration 10 µM
[1] = tested on: RAW-Dual (murine macrophage reporter line); experiment: NF-kB reporter (SEAP) activity fold change vs agonist alone; higher = enhanced NF-kB activity
In short: (§1)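 RAW-Dual murine macrophage reporter cells were plated at 50 000 per well in 384-well plates, pin-transferred compound to 10 μM final, and pre-incubated for 1 hour at 37 °C before a PRR agonist was added and the cells incubated overnight. NF-κB activity was read from supernatant SEAP with QUANTI-Blue at 620 nm absorbance, and IRF activity from Lucia luciferase with QUANTI-Luc by luminescence. Each signal was expressed as fold change by dividing by the mean agonist-only control on the same plate. Two replicate plates were averaged, with errors obtained by propagation.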

[2] = tested on: RAW-Dual (murine macrophage reporter line); experiment: IRF reporter (Lucia luciferase) activity fold change vs agonist alone; higher = enhanced IRF activity
In short: as §1

[3] = tested on: RAW-Dual (murine macrophage reporter line); experiment: viability score (confluency relative to resting cells, overnight) (fraction); higher = more viable, active = viable (0.7 or more)
In short: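 Overnight exposure to 10 μM final compound was carried out on RAW-Dual macrophages in 384-well plates. IncuCyte software generated two confluency masks over all wells imaged with IncuCyte. The viability score gives confluency in relation to resting cells. A compound met the cutoff if each mask exceeded 70% of resting cells.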

[4] = agonist: CpG ODN 1826 0.5 ug/mL

Row | SMILES | NF-kB reporter [1, 4] | NF-kB reporter ([1]; agonist: LPS 0.1 ug/mL) | NF-kB reporter ([1]; agonist: MPLA […]) | IRF reporter ([2]; agonist: 3'3'-cGAMP 10 ug/mL) | IRF reporter ([2]; agonist: LPS 0.1 ug/mL) | IRF reporter ([2]; agonist: MPLA […]) | viability score [3]
1 | CN1CCN(C2=C(Cl)C(=O)N(c3ccc(Cl)c(Cl)c3)C2=O)CC1 | 0.902 ± 0.11 | 1.01 ± 0.091 | 0.759 ± 0.045 | 0.524 ± 0.016 | 1.54 ± 0.28 | 1.24 ± 0.21 | 1.01 (active)
2 | O=C(NCCC(CCO)c1ccccc1)c1cccc(Cl)c1 (configuration not stated) | 1.11 ± 0.068 | 1.02 ± 0.082 | 0.946 ± 0.025 | 0.748 ± 0.027 | 0.967 ± 0.051 | 0.984 ± 0.096 | 1 (active)
3 | CCCCCCOc1ccc(N2C(=O)CC(SC(=Nc3ccccc3)Nc3ccccc3)C2=O)cc1 (configuration not stated) | 0.968 ± 0.08 | 1.07 ± 0.073 | 0.856 ± 0.05 | 0.937 ± 0.036 | 1.45 ± 0.092 | 1.23 ± 0.25 | 0.996 (active)
4 | COc1ccc(C2N3CC4(C)CN2CC(C)(C3)C4=O)cc1 (configuration not stated) | 1.03 ± 0.17 | 0.973 ± 0.093 | 0.947 ± 0.082 | 1.03 ± 0.027 | 1.32 ± 0.2 | 1.27 ± 0.15 | 1 (active)
5 | CC(C)c1cc(C(=O)N2Cc3ccc(CN4CCN(C)CC4)cc3C2)c(O)cc1O | 0.0684 ± 0.0053 | 0.106 ± 0.0088 | 0.311 ± 0.052 | 0.509 ± 0.3 | 0.971 ± 0.37 | 0.991 ± 0.44 | 0.762 (active)
6 | COc1cc2nc(N3CCN(C(=O)C4COc5ccccc5O4)CC3)nc(N)c2cc1OC (configuration not stated) [Prestw-858] | 0.138 ± 0.011 | 0.961 ± 0.071 | 1.34 ± 0.15 | 0.248 ± 0.012 | 1.19 ± 0.075 | 1.29 ± 0.13 | 0.953 (active)
7 | O=C(Nc1ccc([N+](=O)[O-])cc1Br)C1CC12CCC2 (configuration not stated) | 0.957 ± 0.074 | 0.83 ± 0.068 | 1.05 ± 0.13 | 1.03 ± 0.049 | 1.39 ± 0.27 | 1.55 ± 0.38 | 1.02 (active)
8 | CCN(CC)CCOCCOC(=O)C1(c2ccccc2)CCCC1 [Prestw-387] | 0.668 ± 0.12 | 1.14 ± 0.12 | 0.993 ± 0.12 | 0.684 ± 0.019 | 1.03 ± 0.12 | 1.11 ± 0.19 | 0.993 (active)
9 | N=C(N)Nc1ccc(Cl)cc1 | 1.02 ± 0.1 | 1.05 ± 0.067 | 0.961 ± 0.042 | 0.984 ± 0.08 | 0.986 ± 0.058 | 0.885 ± 0.099 | 0.991 (active)
10 | OCCN(CCO)CC(O)Cn1c2ccc(Br)cc2c2cc(Br)ccc21 (configuration not stated) | 0.301 ± 0.024 | 0.484 ± 0.035 | 0.617 ± 0.06 | 0.742 ± 0.024 | 1.42 ± 0.24 | 1.35 ± 0.15 | 0.94 (active)
11 | Nc1nccs1 | 0.948 ± 0.14 | 1.22 ± 0.088 | 0.91 ± 0.055 | 0.89 ± 0.03 | 1.32 ± 0.16 | 1.2 ± 0.09 | 1 (active)
12 | COc1ccc(Oc2coc3cc(OC(=O)c4ccc(Cl)c([N+](=O)[O-])c4)ccc3c2=O)cc1 | 0.82 ± 0.063 | 0.981 ± 0.052 | 1.08 ± 0.094 | 0.892 ± 0.048 | 1.29 ± 0.08 | 1.43 ± 0.14 | 1.02 (active)
13 | COc1ccc(C=C(NC(=O)c2ccccc2)C(=O)NCCC(=O)OCc2ccccc2)cc1 | 0.996 ± 0.082 | 1.04 ± 0.096 | 0.875 ± 0.073 | 0.841 ± 0.024 | 1.4 ± 0.14 | 1.11 ± 0.22 | 1.01 (active)
14 | Cc1ccc(C(=O)N(CCCN)[C@@H](c2nc3cc(Cl)ccc3c(=O)n2Cc2ccccc2)C(C)C)cc1 | 0.186 ± 0.034 | 0.318 ± 0.13 | 0.59 ± 0.089 | 0.209 ± 0.057 | 0.52 ± 0.23 | 0.241 ± 0.09 | 0.0279 (inactive)
15 | O=C(Cc1ccccc1)NCC(O)Cn1ccccc1=O (configuration not stated) | 0.84 ± 0.037 | 0.9 ± 0.12 | 1.02 ± 0.067 | 1.04 ± 0.072 | 1.26 ± 0.25 | 1.43 ± 0.42 | 1 (active)
16 | OC(CNC1CCCCC1)Cn1c2ccc(Cl)cc2c2cc(Cl)ccc21 (configuration not stated) | 0.137 ± 0.03 | 0.219 ± 0.037 | 0.613 ± 0.042 | 0.11 ± 0.058 | 0.302 ± 0.018 | 0.436 ± 0.12 | 0.0501 (inactive)
17 | O=C(NCCOc1cccc2ccccc12)Nc1cc(F)c(F)cc1Cl | 0.945 ± 0.11 | 1.06 ± 0.14 | 0.854 ± 0.053 | 0.886 ± 0.027 | 1.14 ± 0.17 | 0.878 ± 0.24 | 1.01 (active)
18 | COc1cc2c(Nc3ccc(Br)cc3F)ncnc2cc1OCC1CCN(C)CC1 | 0.825 ± 0.04 | 1.01 ± 0.11 | 1.11 ± 0.094 | 0.975 ± 0.048 | 1.11 ± 0.17 | 1.29 ± 0.35 | 0.91 (active)
19 | CC12C=CC(CO)(O1)C1C(=O)NC(=O)C12 (configuration not stated) | 1.26 ± 0.1 | 1.07 ± 0.066 | 0.838 ± 0.082 | 0.907 ± 0.047 | 0.469 ± 0.027 | 0.32 ± 0.027 | 0.783 (active)
20 | COc1ccc(CNCc2cccc3ccccc23)cc1 | 0.715 ± 0.12 | 1.06 ± 0.1 | 1.15 ± 0.11 | 0.877 ± 0.035 | 0.945 ± 0.1 | 1.31 ± 0.14 | 0.967 (active)
21 | O=C(Nc1cccc(C(F)(F)F)c1)Nc1cnn(CC2COc3ccccc3O2)c1 (configuration not stated) | 0.717 ± 0.05 | 0.934 ± 0.078 | 1.1 ± 0.059 | 0.913 ± 0.051 | 1.08 ± 0.12 | 1.78 ± 0.45 | 0.841 (active)
22 | Cc1[nH]c2ccccc2c1CCNCc1ccc(/C=C/C(=O)NO)cc1 | 0.22 ± 0.015 | 1.58 ± 0.1 | 2.77 ± 0.17 | 0.0565 ± 0.0025 | 0.355 ± 0.032 | 0.509 ± 0.06 | 0.055 (inactive)
23 | O=C(CC(c1ccccc1)c1ccccc1)Nc1ccc(CC(=O)N2CCC(O)CC2)cc1 | 1.03 ± 0.078 | 1.13 ± 0.097 | 0.907 ± 0.11 | 1.05 ± 0.062 | 1.13 ± 0.082 | 1.25 ± 0.1 | 1.01 (active)
24 | CN1CCC(COc2cnc(-c3cccc(Cn4nc(-c5cccc(C#N)c5)ccc4=O)c3)nc2)CC1 | 0.884 ± 0.28 | 1 ± 0.055 | 1.06 ± 0.082 | 0.713 ± 0.04 | 1.11 ± 0.14 | 1.37 ± 0.36 | 0.625 (inactive)
25 | CCOC(=O)C1CCCN(S(=O)(=O)c2ccc(F)cc2)C1 (configuration not stated) | 1.07 ± 0.12 | 1.1 ± 0.11 | 0.97 ± 0.059 | 0.964 ± 0.06 | 1.3 ± 0.18 | 1.02 ± 0.3 | 0.983 (active)
26 | C[C@H]1O[C@H]1P(=O)(O)O.NC(CO)(CO)CO | 0.922 ± 0.053 | 1.05 ± 0.064 | 0.977 ± 0.079 | 0.937 ± 0.036 | 1.06 ± 0.15 | 0.989 ± 0.2 | 0.994 (active)
